In PubChem BioAssay (NCI) one finds growth inhibition data, which are given here for twelve molecules.

A short description of experiment [1]: NCI Yeast Anticancer Drug Screen. Data for the rad50 strain (AID 155).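 Note: 0% = growth of vehicle-only cultures of the same strain.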 Conditions: S. cerevisiae rad50 strain growth inhibition, stronger effect = higher value. In a few lines:
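Relative growth inhibition (compound vs vehicle) was measured in yeast with a defined repair-gene alteration.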

Experiment [2] in a line: NCI Yeast Anticancer Drug Screen. Data for the mec2-1 strain (AID 157). Conditions: S. cerevisiae mec2-1 strain, stronger effect = higher value. A digest of the protocol:
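Vehicle-treated cultures served as reference for growth inhibition of compound-exposed mec2-1 yeast.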

Experiment [3] in a line: NCI Yeast Anticancer Drug Screen. Data for the sgs1 mgt1 strain (AID 161).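 Note: 0% = growth of cultures given vehicle only.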 Conditions: S. cerevisiae sgs1 mgt1 strain, stronger effect = higher value. A digest of the protocol:
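Genetically altered yeast, compound exposure, growth inhibition relative to vehicle.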

A short description of experiment [4]: NCI Yeast Anticancer Drug Screen. Data for the bub3 strain (AID 167). Conditions: S. cerevisiae bub3 mutant strain, stronger effect = higher value. A digest of the protocol:
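Screening used yeast with an engineered genetic alteration affecting cell cycle control. Compound-exposed cultures were compared with vehicle cultures, and reduced growth was taken as inhibition.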

The nature of experiment [5]: NCI Yeast Anticancer Drug Screen. Data for the mlh1 rad18 strain (AID 175). Conditions: S. cerevisiae mlh1 rad18 strain growth inhibition, stronger effect = higher value. In a few lines: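 Vehicle-treated cultures served as the reference for growth inhibition in a yeast strain carrying DNA damage repair alterations exposed to each compound.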
Experiment [6] in a line: NCI Yeast Anticancer Drug Screen. Data for the cln2 rad14 strain (AID 165).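 Note: 0% = growth equal to vehicle treated cultures.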 The settings on record: S. cerevisiae cln2 rad14 strain, stronger effect = higher value. A digest of the protocol:
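Each compound was tested on cln2 rad14 yeast. Inhibition of growth was calculated against vehicle-exposed controls.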

Setting [7] is: at 5.0 µM (retest, dose inferred, filed as 0.5).
[8] abbreviates: at 50.0 µM (retest, dose inferred, filed as 5.0).

About 79,000 compounds went through this panel and 15% of them were active in at least one assay; those are over-represented in the sample as a whole. Unmarked numbers belong to inactive results. The source made the active and inactive calls. Cut-off read from the data, not from the text of the source: active = growth inhibition above about 70%; inactive = the rest.

Regarding `CC1(C)CC(=O)C2=C(C1)OC1=C(CC(C)(C)CC1=O)C2c1ccccc1[N+](=O)[O-]` (stereo not given), the growth inhibition was 22% in experiment [1] (setting [7]); 22% in experiment [1] (setting [8]); -21.8% in experiment [1] (at 50.0 µM); 16% in experiment [2] (setting [7]); 12% in experiment [2] (setting [8]); -13.3% in experiment [2] (at 50.0 µM). Moreover, the growth inhibition in experiment [3] (setting [7]) is 25%; in experiment [3] (setting [8]), 19%; in experiment [3] (at 50.0 µM), -13.5%; in experiment [4] (setting [7]) it was 9%; in experiment [4] (setting [8]), 5%; in experiment [4] (at 50.0 µM), -17.6%. The values for the growth inhibition in experiment [5] (setting [7]), in experiment [5] (setting [8]) and in experiment [5] (at 50.0 µM) were 24%, 27% and -17.1%, respectively.

With `c1ccc([P+](CCCCCC[P+](c2ccccc2)(c2ccccc2)c2ccccc2)(c2ccccc2)c2ccccc2)cc1`, the growth inhibition in experiment [1] (setting [7]) is 61%; in experiment [1] (setting [8]) it was 85% (active); in experiment [1] (at 50.0 µM) it was 81.7% (active); in experiment [3] (setting [7]), 38%; in experiment [3] (setting [8]), 97% (active); in experiment [3] (at 50.0 µM), 83.3% (active). The growth inhibition in experiment [6] (setting [7]) was 36%; in experiment [6] (setting [8]) it was 68%; in experiment [6] (at 50.0 µM), 78.2% (active); in experiment [4] (setting [7]), 43%; in experiment [4] (setting [8]), 77% (active); in experiment [4] (at 50.0 µM) it was 86.6% (active). Also, the growth inhibition in experiment [5] (setting [7]) was 52%; in experiment [5] (setting [8]), 94% (active); in experiment [5] (at 50.0 µM), 81.7% (active).

For the molecule `C=CC1(C)CCC2C(=CCC3C2(C)CC(O)C(O)C3(C)COC2OC(CO)C(O)C(O)C2O)C1` (stereo not given), the growth inhibition in experiment [1] (setting [7]) is 1%; in experiment [1] (setting [8]) it was 99% (active); in experiment [1] (at 50.0 µM), 93.1% (active); in experiment [2] (setting [7]) it was -1%; in experiment [2] (setting [8]), 100% (active); in experiment [2] (at 50.0 µM), 94.1% (active). The growth inhibition in experiment [3] (setting [7]) was -1%; in experiment [3] (setting [8]), 99% (active); in experiment [3] (at 50.0 µM), 94.1% (active); in experiment [4] (setting [7]), 0%; in experiment [4] (setting [8]) it was 99% (active); in experiment [4] (at 50.0 µM), 93.6% (active). Besides, the growth inhibition in experiment [5] (setting [7]) is 0%; in experiment [5] (setting [8]), 82% (active); in experiment [5] (at 50.0 µM), -41.4%.

Regarding `N#CC1=C(N)OC(c2ccccc2)=C(C#N)C1c1ccccc1` (stereo not given), the growth inhibition in experiment [2] (setting [7]) was 97% (active); in experiment [2] (setting [8]), 100% (active); in experiment [2] (at 50.0 µM), 99.5% (active); in experiment [3] (setting [7]) it was 96% (active); in experiment [3] (setting [8]), 100% (active); in experiment [3] (at 50.0 µM) it was 99.3% (active). For the same molecule, the growth inhibition in experiment [6] (setting [7]) is 98% (active); in experiment [6] (setting [8]) it was 99% (active); in experiment [6] (at 50.0 µM) it was 99.2% (active); in experiment [4] (setting [7]), 98% (active); in experiment [4] (setting [8]), 99% (active); in experiment [4] (at 50.0 µM) it was 99.5% (active). The figures for the growth inhibition in experiment [5] (setting [7]), in experiment [5] (setting [8]) and in experiment [5] (at 50.0 µM) were 97% (active), 99% (active) and 99.3% (active), respectively.

For `Cc1cccc(NC(=O)CCc2ccc(Cl)cc2)n1`, the growth inhibition in experiment [1] (setting [7]) is 2%; in experiment [1] (setting [8]), 1%; in experiment [1] (at 50.0 µM) it was 6.3%; in experiment [3] (setting [7]) it was 2%; in experiment [3] (setting [8]), 13%; in experiment [3] (at 50.0 µM), 0.2%. Besides, the growth inhibition in experiment [6] (setting [7]) is -6%; in experiment [6] (setting [8]), -15%; in experiment [6] (at 50.0 µM), 41.8%; in experiment [4] (setting [7]), -1%; in experiment [4] (setting [8]), 0%; in experiment [4] (at 50.0 µM), 9.9%. The growth inhibition in experiment [5] (setting [7]) is 8%; in experiment [5] (setting [8]), -7%; in experiment [5] (at 50.0 µM), -2.8%.

On to `CC12CC(Sc3ccccc3N1)c1ccccc1O2` (stereo not given), for which the growth inhibition in experiment [2] (setting [7]) is 28%; in experiment [2] (setting [8]) it was 46%; in experiment [2] (at 50.0 µM), 25.3%; in experiment [3] (setting [7]) it was 43%; in experiment [3] (setting [8]), 80% (active); in experiment [3] (at 50.0 µM), 51.8%. Further, the growth inhibition in experiment [6] (setting [7]) is 33%; in experiment [6] (setting [8]), 40%; in experiment [6] (at 50.0 µM) it was 27.4%; in experiment [4] (setting [7]), 40%; in experiment [4] (setting [8]) it was 73% (active); in experiment [4] (at 50.0 µM), 76.3% (active). Moreover, the growth inhibition is 40% in experiment [5] (setting [7]), 73% (active) in experiment [5] (setting [8]) and 44.5% in experiment [5] (at 50.0 µM).

As to `CCOC(=O)c1ccc(NC(=O)CCl)cc1`, the growth inhibition in experiment [1] (setting [7]) is 3%; in experiment [1] (setting [8]) it was 99% (active); in experiment [1] (at 50.0 µM), 51.9%; in experiment [3] (setting [7]), 21%; in experiment [3] (setting [8]), 98% (active); in experiment [3] (at 50.0 µM), 67.5%. The growth inhibition was 8% in experiment [6] (setting [7]); 91% (active) in experiment [6] (setting [8]); 28.7% in experiment [6] (at 50.0 µM); 0% in experiment [4] (setting [7]); 95% (active) in experiment [4] (setting [8]); 40% in experiment [4] (at 50.0 µM). In addition, the growth inhibition in experiment [5] (setting [7]) was 12%; in experiment [5] (setting [8]), 99% (active); in experiment [5] (at 50.0 µM), 64.2%.

As for `C=CC(=O)NC(C)C`, the growth inhibition was 0% in experiment [2] (setting [7]); 2% in experiment [2] (setting [8]); -3.7% in experiment [2] (at 50.0 µM); 1% in experiment [3] (setting [7]); 4% in experiment [3] (setting [8]); 19.4% in experiment [3] (at 50.0 µM). Further, the growth inhibition was -1% in experiment [6] (setting [7]); 1% in experiment [6] (setting [8]); 16.7% in experiment [6] (at 50.0 µM); -2% in experiment [4] (setting [7]); -4% in experiment [4] (setting [8]); 5.8% in experiment [4] (at 50.0 µM). Also, the growth inhibition was 0% in experiment [5] (setting [7]), 9% in experiment [5] (setting [8]) and 40.3% in experiment [5] (at 50.0 µM).

On to `CC(COC(=O)C(c1ccccc1)C1C=CCCC1)CN1CCCC1` (stereo not given), for which the growth inhibition was -1% in experiment [1] (setting [7]); 60% in experiment [1] (setting [8]); 70.4% (active) in experiment [1] (at 50.0 µM); 21% in experiment [3] (setting [7]); 61% in experiment [3] (setting [8]); 72.8% (active) in experiment [3] (at 50.0 µM). Besides, the growth inhibition in experiment [6] (setting [7]) is 4%; in experiment [6] (setting [8]), 34%; in experiment [6] (at 50.0 µM), 86.5% (active); in experiment [4] (setting [7]), 0%; in experiment [4] (setting [8]), 36%; in experiment [4] (at 50.0 µM), 74.5% (active). The growth inhibition is 35% in experiment [5] (setting [7]), 74% (active) in experiment [5] (setting [8]) and 90.3% (active) in experiment [5] (at 50.0 µM).

With `C=CCSc1nc2ccc(N3C(=O)C=CC3=O)cc2s1`, the growth inhibition in experiment [1] (setting [7]) was 59%; in experiment [1] (setting [8]), 99% (active); in experiment [1] (at 50.0 µM), 94.7% (active); in experiment [3] (setting [7]), 51%; in experiment [3] (setting [8]) it was 100% (active); in experiment [3] (at 50.0 µM), 97.5% (active). In addition, the growth inhibition in experiment [6] (setting [7]) was 24%; in experiment [6] (setting [8]), 98% (active); in experiment [6] (at 50.0 µM), 96.5% (active); in experiment [4] (setting [7]), 27%; in experiment [4] (setting [8]), 99% (active); in experiment [4] (at 50.0 µM), 99% (active). For the same molecule, the growth inhibition in experiment [5] (setting [7]) is 85% (active); in experiment [5] (setting [8]) it was 97% (active); in experiment [5] (at 50.0 µM), 97.8% (active).

On to `C/C(=N\NC(=S)NC(C)(C)C)c1ccccn1`, for which the growth inhibition in experiment [2] (setting [7]) is 13%; in experiment [2] (setting [8]), 99% (active); in experiment [2] (at 50.0 µM) it was 85% (active); in experiment [3] (setting [7]), 32%; in experiment [3] (setting [8]) it was 99% (active); in experiment [3] (at 50.0 µM) it was 90.5% (active). Moreover, the growth inhibition in experiment [6] (setting [7]) was 31%; in experiment [6] (setting [8]) it was 99% (active); in experiment [6] (at 50.0 µM), 89.5% (active); in experiment [4] (setting [7]), 18%; in experiment [4] (setting [8]), 99% (active); in experiment [4] (at 50.0 µM) it was 90.2% (active). The growth inhibition was 38% in experiment [5] (setting [7]), 98% (active) in experiment [5] (setting [8]) and 91.2% (active) in experiment [5] (at 50.0 µM).

As for `CCCC1(C)C(C#N)(C#N)C1(C#N)C#N`, the growth inhibition in experiment [1] (setting [7]) was 98% (active); in experiment [1] (setting [8]) it was 98% (active); in experiment [1] (at 50.0 µM) it was 98.5% (active); in experiment [3] (setting [7]), 98% (active); in experiment [3] (setting [8]), 99% (active); in experiment [3] (at 50.0 µM), 99.3% (active). Besides, the growth inhibition was 99% (active) in experiment [6] (setting [7]); 99% (active) in experiment [6] (setting [8]); 99.1% (active) in experiment [6] (at 50.0 µM); 99% (active) in experiment [4] (setting [7]); 99% (active) in experiment [4] (setting [8]); 99% (active) in experiment [4] (at 50.0 µM). The growth inhibition in experiment [5] (setting [7]) is 99% (active); in experiment [5] (setting [8]), 99% (active); in experiment [5] (at 50.0 µM), 99.2% (active).
